Eight compounds from PubChem BioAssay (NCI) can be followed below.

About 83,000 compounds went through this panel and 20% of them were active in at least one assay; those are over-represented in the sample as a whole.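 Activity criterion: percent growth below 10, measured after cells in 96-well plates were exposed to a single compound concentration for 48 hours.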 Unmarked numbers belong to inactive results. Calls of active or inactive are those of the source.

Some test systems named below: SK-MEL-2 melanoma; EKVX NSCLC; SN12C renal; UO-31 renal; TK-10 renal; ACHN renal; CAKI-1 renal; A498 renal; CCRF-CEM leukemia; SR leukemia; RPMI-8226 leukemia; OVCAR-8 ovarian; OVCAR-5 ovarian; OVCAR-4 ovarian; IGROV1 ovarian; OVCAR-3 ovarian; HS 578T breast; NCI/ADR-RES ovarian; SK-OV-3 ovarian; MOLT-4 leukemia.
Common to all, as to assay: NCI-60 one-dose screen, 48 h (100 = growth as untreated, 0 = no growth, -100 = all killed)
Holding throughout (conditions): 10 µM unless noted

For `O=C1CC[C@H](c2ccc(O)c3c2C(=O)[C@@H]2O[C@@H]2C3=O)c2cccc(O)c21`, the growth was 69.5% in the assay with SK-MEL-2 melanoma; 102% in the assay with EKVX NSCLC; 54.6% in the assay on SN12C renal; -77.4% (active) in the assay with UO-31 renal; 3.89% (active) with TK-10 renal; -42% (active) in the assay on ACHN renal. The growth with CAKI-1 renal is 2.61% (active); with A498 renal, 85%; in the assay on CCRF-CEM leukemia it was -2.85% (active); with SR leukemia, 2.02% (active); with RPMI-8226 leukemia, -3.81% (active); in the assay on OVCAR-8 ovarian, 43.5%. The growth in the assay with OVCAR-5 ovarian was 99.6%; with OVCAR-4 ovarian, 72.4%; in the assay on IGROV1 ovarian, 90%; in the assay on OVCAR-3 ovarian, -9.05% (active); in the assay on HS 578T breast, 98.4%; in the assay on NCI/ADR-RES ovarian, 90%.

In the case of `O=C1/C(=C/c2ccc(Cl)cc2)SC(=S)N1CCc1ccc(O)cc1`, the growth is 99.7% in the assay with SK-MEL-2 melanoma; 93.8% with EKVX NSCLC; 80.2% with SN12C renal; 54.6% in the assay on UO-31 renal; 80.5% with TK-10 renal; 99.1% in the assay with ACHN renal. Besides, the growth with CAKI-1 renal is 81.3%; in the assay with A498 renal, 87.6%; in the assay on CCRF-CEM leukemia, 23.1%; in the assay with SR leukemia, 102%; in the assay on RPMI-8226 leukemia it was 90.6%; in the assay with OVCAR-8 ovarian it was 97.6%. Also, the growth with OVCAR-5 ovarian was 104%; with OVCAR-4 ovarian, 58.4%; with SK-OV-3 ovarian it was 90.9%; in the assay with IGROV1 ovarian it was 14.6%; with OVCAR-3 ovarian, 98.2%; in the assay on HS 578T breast it was 86.1%. Besides, the growth in the assay with NCI/ADR-RES ovarian is 98.5%.

Consider `CC1=C[C@H]2c3c(c(O)c(O)c4oc(-c5ccccc5)cc(=O)c34)[C@H](c3cc(O)c(O)c4oc(-c5ccccc5)cc(=O)c34)[C@H]2C(C)(C)C1`, for which the growth with SK-MEL-2 melanoma was -3.08% (active); in the assay on EKVX NSCLC, 14.5%; with SN12C renal, 1.79% (active); with UO-31 renal, -50.2% (active); in the assay with TK-10 renal, 28.4%; with ACHN renal, 2.25% (active). Also, the growth with CAKI-1 renal is -27% (active); in the assay with CCRF-CEM leukemia, 4.65% (active); with MOLT-4 leukemia it was 5.24% (active); in the assay on SR leukemia it was 0.0772% (active); with RPMI-8226 leukemia, 7.2% (active); with OVCAR-8 ovarian it was 8.73% (active). The growth in the assay with OVCAR-5 ovarian is 20%; in the assay on OVCAR-4 ovarian, 10.4%; in the assay on SK-OV-3 ovarian it was -3.99% (active); in the assay with IGROV1 ovarian it was -31.1% (active); in the assay with OVCAR-3 ovarian it was 7.79% (active); in the assay on HS 578T breast, 5.98% (active). The growth in the assay on NCI/ADR-RES ovarian is 17.5%.

As to `O=c1c2c3c(sc2nc(N/N=C/c2cn(-c4ccccc4)nc2-c2ccc(Cl)cc2)n1Cc1ccccc1)CCCC3`, the growth in the assay on SK-MEL-2 melanoma is 103%; with EKVX NSCLC, 106%; with SN12C renal, 127%; in the assay with UO-31 renal it was 95.9%; in the assay on TK-10 renal, 129%; in the assay with ACHN renal, 117%. In addition, the growth in the assay on CAKI-1 renal was 98.9%; in the assay on A498 renal, 112%; in the assay on CCRF-CEM leukemia it was 109%; with SR leukemia, 59.3%; in the assay with RPMI-8226 leukemia, 119%; in the assay with OVCAR-8 ovarian it was 98.2%. Also, the growth in the assay on OVCAR-5 ovarian was 121%; in the assay on OVCAR-4 ovarian, 109%; in the assay on SK-OV-3 ovarian, 102%; in the assay with IGROV1 ovarian it was 92.4%; in the assay with OVCAR-3 ovarian it was 106%; in the assay on HS 578T breast it was 94.2%. For the same compound, in the assay on NCI/ADR-RES ovarian, the growth is 108%.

As to `C#CCOc1ccc2ncnc(NCc3cccc(NC(=O)CCl)c3)c2c1`, the growth in the assay on SK-MEL-2 melanoma was 39.7% [8.25 µM]; with EKVX NSCLC it was 65.6% [8.25 µM]; in the assay with SN12C renal, 25.8% [8.25 µM]; with UO-31 renal, 84.9% [8.25 µM]; with TK-10 renal it was 74.1% [8.25 µM]; in the assay with ACHN renal, 39.5% [8.25 µM]. Further, the growth with CAKI-1 renal was 73.3% [8.25 µM]; with A498 renal, 77.9% [8.25 µM]; in the assay on CCRF-CEM leukemia, 4.16% [8.25 µM] (active); with SR leukemia it was 15.7% [8.25 µM]; with RPMI-8226 leukemia, 21% [8.25 µM]; in the assay with OVCAR-8 ovarian, 17.2% [8.25 µM]. Moreover, the growth is 55.3% [8.25 µM] in the assay with OVCAR-5 ovarian; 31.6% [8.25 µM] with OVCAR-4 ovarian; 83% [8.25 µM] in the assay with SK-OV-3 ovarian; -68.1% [8.25 µM] (active) in the assay on IGROV1 ovarian; 24.2% [8.25 µM] in the assay with OVCAR-3 ovarian; 50.2% [8.25 µM] in the assay on HS 578T breast. Further, the growth in the assay on NCI/ADR-RES ovarian was 77.7% [8.25 µM].

As to `CCc1c(Nc2ccccc2C)nc(N)[nH]c1=O`, the growth is 109% with SK-MEL-2 melanoma; 94.5% in the assay with EKVX NSCLC; 100% with SN12C renal; 90.7% with UO-31 renal; 105% in the assay with TK-10 renal; 106% in the assay on ACHN renal. Further, the growth with CAKI-1 renal is 90.9%; in the assay with CCRF-CEM leukemia, 100%; in the assay with MOLT-4 leukemia it was 99.4%; with SR leukemia, 85.9%; in the assay on RPMI-8226 leukemia, 104%; in the assay on OVCAR-8 ovarian, 119%. In addition, the growth was 92.3% with OVCAR-5 ovarian; 107% in the assay on OVCAR-4 ovarian; 109% with SK-OV-3 ovarian; 93.4% with IGROV1 ovarian; 110% in the assay with OVCAR-3 ovarian; 115% in the assay on HS 578T breast. The growth in the assay with NCI/ADR-RES ovarian was 109%.

`COc1ccc(/C=N/C2=C(C#N)C(c3ccc(N(C)C)cc3)c3ccc4ccccc4c3O2)cc1` (stereo unspecified): the growth with SK-MEL-2 melanoma is 62.6%; in the assay with EKVX NSCLC it was 61.3%; with SN12C renal it was 72.3%; with UO-31 renal, 46.5%; with TK-10 renal, 132%; with ACHN renal it was 66%. The growth is 19.6% in the assay on CAKI-1 renal; 63.1% with CCRF-CEM leukemia; 54.4% with MOLT-4 leukemia; 19.4% with SR leukemia; 63% in the assay with RPMI-8226 leukemia; 85.8% in the assay with OVCAR-8 ovarian. Besides, the growth was 88% with OVCAR-5 ovarian; 86.8% in the assay with OVCAR-4 ovarian; 73.7% in the assay on SK-OV-3 ovarian; 39.5% in the assay on IGROV1 ovarian; 38.2% in the assay on OVCAR-3 ovarian; 58.6% in the assay with HS 578T breast. Moreover, the growth in the assay with NCI/ADR-RES ovarian was 46.7%.

`CC1=C[C@H]2c3c(c(O)c(O)c4oc5cc(O)ccc5c(=O)c34)[C@H](c3cc(O)c(O)c4oc5cc(O)ccc5c(=O)c34)[C@H]2C(C)(C)C1`: the growth in the assay on SK-MEL-2 melanoma was 44.8%; in the assay with EKVX NSCLC it was 51.1%; in the assay with SN12C renal, 28.7%; with UO-31 renal, 46.5%; in the assay on TK-10 renal, 56%; in the assay with ACHN renal it was 37.9%. Also, the growth in the assay with CAKI-1 renal is 40.3%; in the assay with CCRF-CEM leukemia, 27.1%; with MOLT-4 leukemia, 25.3%; in the assay with SR leukemia it was 24.6%; with RPMI-8226 leukemia, 29.5%; in the assay with OVCAR-8 ovarian, 25.4%. For the same compound, the growth in the assay with OVCAR-5 ovarian is 59.1%; in the assay on OVCAR-4 ovarian, 56%; with SK-OV-3 ovarian it was 59.7%; with IGROV1 ovarian, 21.4%; in the assay with OVCAR-3 ovarian, 46.4%; with HS 578T breast, 22.4%. Besides, in the assay on NCI/ADR-RES ovarian, the growth is 101%.
